Reference: PubChem BioAssay (EPA / NIEHS)
Inconclusive results are not listed. A structure can be active in one record and inactive in another. The source made the active and inactive calls. Rule for the calls, unless noted: active = hit-call score of the fitted dose curve at least 0.9, where 1 is the maximum; inactive = score below 0.9.

Tests used:
[1] = molecular target: Paired box protein Pax-6 (Homo sapiens) (UniProt P26367); assay: ATG_Pax6_CIS: Attagene CIS-FACTORIAL HepG2 Assay for human Paired Box 6 (PAX6) (AID 2282956); conditions: HepG2 CIS-FACTORIAL PAX6 reporter transcription, RNA readout; actives raise or lower the signal
Sequence of Paired box protein Pax-6 (Homo sapiens) (P26367 whole entry, looked up): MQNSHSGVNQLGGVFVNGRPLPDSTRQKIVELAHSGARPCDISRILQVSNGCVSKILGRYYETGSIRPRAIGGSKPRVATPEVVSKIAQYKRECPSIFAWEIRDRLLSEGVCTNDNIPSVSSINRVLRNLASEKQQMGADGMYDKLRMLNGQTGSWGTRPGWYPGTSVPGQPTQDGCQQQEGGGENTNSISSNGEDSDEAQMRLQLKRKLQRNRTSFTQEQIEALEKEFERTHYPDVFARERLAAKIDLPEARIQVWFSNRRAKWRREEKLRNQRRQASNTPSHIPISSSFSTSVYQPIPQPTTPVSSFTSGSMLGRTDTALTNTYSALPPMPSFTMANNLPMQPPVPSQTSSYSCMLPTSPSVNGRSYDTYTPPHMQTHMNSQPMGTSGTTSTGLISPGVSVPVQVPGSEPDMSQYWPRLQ
Outline: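 Fluorescent RT-PCR products separated by capillary electrophoresis report PAX6-linked promoter mRNA in HepG2 cells 24 h post-dose. Curves fitted bidirectionally, DMSO as negative control.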

[2] = ATG_PXRE_CIS: Attagene CIS-FACTORIAL HepG2 Assay for human Pregnane X Receptor Element (PXRE) (AID 2282957); conditions: HepG2 Attagene CIS-FACTORIAL PXRE reporter, mRNA; actives raise or lower the signal
Outline: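 Endogenous transcription factor activity in HepG2 was gauged through induction of reporter mRNA driven by a cis-regulating promoter element, sampled 24 h post-treatment. Activity was fitted in both directions against DMSO negative control.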

[3] = ATG_PPRE_CIS: Attagene CIS-FACTORIAL HepG2 Assay for human Peroxisome Proliferator-activated Response Element (PPRE) (AID 2282958); conditions: HepG2 PPRE cis-element reporter, Attagene transcription factor profiling; actives raise or lower the signal
Outline: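 Read-out: fluorescent reporter mRNA fragments resolved by capillary electrophoresis after RT-PCR. HepG2 cells carried transiently transfected PPRE-driven cis reporter constructs and were dosed for 24 h; gain or loss of signal fitted relative to DMSO.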

[4] = ATG_RORE_CIS: Attagene CIS-FACTORIAL HepG2 Assay for human RAR-related Orphan Receptor Element (RORE) (AID 2282959); conditions: HepG2 Attagene cis-factorial RORE reporter, mRNA; actives raise or lower the signal
Outline: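 Readout: fluorescent reporter mRNA by RT-PCR plus capillary electrophoresis, 24 h after dosing transfected HepG2 cells. Endogenous transcription factor activity on a cis promoter element is measured. Gain or loss of signal fitted against DMSO.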

[5] = ATG_Sox_CIS: Attagene CIS-FACTORIAL HepG2 Assay for human SRY-box transcription factor (SOX) (AID 2282960); conditions: HepG2 Attagene cis-factorial SOX reporter, mRNA; actives raise or lower the signal
Outline: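 Read-out: fluorescent RT-PCR products of SOX1-linked reporter transcripts resolved by capillary electrophoresis, fitted bidirectionally against DMSO. Transiently transfected HepG2 cells, 24 h after chemical exposure, endogenous transcription factor activity.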

[6] = ATG_SREBP_CIS: Attagene CIS-FACTORIAL HepG2 Assay for human Sterol Regulatory Element Binding (SREBP) (AID 2282962); conditions: HepG2 Attagene cis-factorial SREBP reporter, mRNA; actives raise or lower the signal
Outline: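 Endogenous factor activity is measured in HepG2 through multiplexed reporter units under cis-element control. Following a 24 h incubation, reporter transcripts are reverse-transcribed, PCR-amplified and sized by capillary electrophoresis; activity is fitted in both directions relative to DMSO.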

[7] = molecular target: Signal transducer and activator of transcription 3 (Homo sapiens) (UniProt P40763); assay: ATG_STAT3_CIS: Attagene CIS-FACTORIAL HepG2 Assay for human Signal Transducer and Activator of Transcription 3 (STAT3) (AID 2282963); conditions: HepG2, Attagene cis-factorial STAT3 reporter transcription; actives raise or lower the signal
Sequence of Signal transducer and activator of transcription 3 (Homo sapiens) (P40763 whole entry, looked up): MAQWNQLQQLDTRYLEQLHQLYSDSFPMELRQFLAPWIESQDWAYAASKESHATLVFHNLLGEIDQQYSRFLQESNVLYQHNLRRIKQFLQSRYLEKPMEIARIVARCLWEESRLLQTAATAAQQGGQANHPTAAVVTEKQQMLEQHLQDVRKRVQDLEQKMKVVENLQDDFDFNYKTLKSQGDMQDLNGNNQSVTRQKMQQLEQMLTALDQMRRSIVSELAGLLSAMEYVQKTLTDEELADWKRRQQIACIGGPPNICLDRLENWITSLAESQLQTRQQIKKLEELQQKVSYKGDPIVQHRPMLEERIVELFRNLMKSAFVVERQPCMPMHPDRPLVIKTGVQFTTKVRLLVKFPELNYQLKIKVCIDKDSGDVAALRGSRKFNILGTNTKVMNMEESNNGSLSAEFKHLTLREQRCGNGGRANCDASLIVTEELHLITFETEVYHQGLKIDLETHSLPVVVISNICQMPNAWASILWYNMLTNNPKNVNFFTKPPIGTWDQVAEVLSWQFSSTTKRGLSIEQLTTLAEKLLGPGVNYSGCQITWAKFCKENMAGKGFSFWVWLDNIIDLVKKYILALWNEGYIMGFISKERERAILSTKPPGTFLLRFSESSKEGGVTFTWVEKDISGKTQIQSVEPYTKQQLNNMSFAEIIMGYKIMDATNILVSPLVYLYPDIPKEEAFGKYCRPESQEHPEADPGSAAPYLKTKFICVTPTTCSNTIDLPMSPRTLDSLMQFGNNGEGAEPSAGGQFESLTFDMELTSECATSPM
Outline: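 HepG2, MRTU-transfected, 24 h dosing. RNA → RT → PCR → FAM label → HpaI → CE. Bidirectional fit vs DMSO.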

[8] = ATG_TA_CIS: Attagene CIS-FACTORIAL HepG2 Assay for human TA Basal Promoter (AID 2282964); conditions: HepG2 Attagene CIS-factorial TA basal promoter reporter; actives raise or lower the signal
Outline: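 Cis-factorial format in HepG2: reporters report endogenous factors, not chimeric Gal4 fusions. After 24 h treatment, reporter transcripts were measured by RT-PCR-capillary electrophoresis fluorescence, analysed bidirectionally versus DMSO.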

[9] = ATG_TCF_b_cat_CIS: Attagene CIS-FACTORIAL HepG2 Assay for human T-Cell-Factor with beta-catenin (TCF/b-cat) (AID 2282965); conditions: HepG2 TCF/beta-catenin cis-reporter transcription, actives raise or lower the signal
Outline: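 Using capillary electrophoresis as the read-out, labelled reporter cDNA fragments from transiently transfected HepG2 were sized and quantified. Exposure lasted 24 hours; activity in either direction was referenced to DMSO.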

[10] = ATG_TAL_CIS: Attagene CIS-FACTORIAL HepG2 Assay for human TAL Basal Promoter (AID 2282966); conditions: HepG2 Attagene cis-factorial TAL promoter reporter; actives raise or lower the signal;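 note: background control endpoint measuring basal TAL promoter reporter mRNA not a specific factor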
Outline: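 Endogenous transcription-factor activity is sensed in HepG2 cells through transfected cis-promoter reporter constructs. After 24 h dosing, reporter transcripts are quantified by RT-PCR and capillary electrophoresis. Gain or loss of signal is fitted relative to DMSO.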

[11] = ATG_TGFb_CIS: Attagene CIS-FACTORIAL HepG2 Assay for human Transforming Growth Factor (TGF) (AID 2282967); conditions: HepG2 Attagene CIS TGFb reporter, mRNA transcription; actives raise or lower the signal
Outline: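 Multiplexed cis-reporter HepG2 system, 24 h treatment; mRNA induction read by fluorescence after RT-PCR and CE; DMSO negative control, bidirectional curve fitting.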

[12] = molecular target: Nuclear receptor subfamily 1 group I member 3 (Homo sapiens) (UniProt Q14994); assay: ATG_CAR_TRANS: Attagene TRANS-FACTORIAL HepG2 Assay for human Constitutive Androstane Receptor (CAR) (AID 2282969; active = hit-call score of the fitted dose curve at least 0.9, where 1 is the maximum;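 note: activators raise reporter mRNA above DMSO so AC50 marks induction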); conditions: HepG2 Attagene TRANS-FACTORIAL CAR reporter
Sequence of Nuclear receptor subfamily 1 group I member 3 (Homo sapiens) (Q14994 whole entry, looked up, the tested form may be a part): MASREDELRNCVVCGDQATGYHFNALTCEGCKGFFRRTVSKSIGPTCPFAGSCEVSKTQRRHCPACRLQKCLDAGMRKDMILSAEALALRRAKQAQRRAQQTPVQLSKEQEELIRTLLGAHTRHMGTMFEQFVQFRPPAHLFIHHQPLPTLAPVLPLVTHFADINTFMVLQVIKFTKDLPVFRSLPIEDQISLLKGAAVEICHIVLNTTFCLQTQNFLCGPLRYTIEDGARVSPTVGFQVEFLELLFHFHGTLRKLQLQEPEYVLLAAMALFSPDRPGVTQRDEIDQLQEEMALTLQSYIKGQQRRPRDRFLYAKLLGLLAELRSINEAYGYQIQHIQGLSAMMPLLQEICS
Outline: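 Steps: transient transfection of HepG2 with multiple GAL4-UAS reporter units; 24 h compound incubation; RNA isolation, RT-PCR, 6-FAM primer extension, HpaI digest; capillary electrophoresis. Gain-of-signal relative to DMSO negative control.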

[13] = molecular target: Estrogen receptor (Homo sapiens) (UniProt P03372); assay: ATG_ERa_TRANS: Attagene TRANS-FACTORIAL HepG2 Assay for human Estrogen Receptor alpha (ERa) (AID 2282970; active = hit-call score of the fitted dose curve at least 0.9, where 1 is the maximum); conditions: HepG2 Attagene TRANS ERa GAL4 reporter, mRNA
Sequence of Estrogen receptor (Homo sapiens) (P03372 whole entry, looked up, the tested form may be a part): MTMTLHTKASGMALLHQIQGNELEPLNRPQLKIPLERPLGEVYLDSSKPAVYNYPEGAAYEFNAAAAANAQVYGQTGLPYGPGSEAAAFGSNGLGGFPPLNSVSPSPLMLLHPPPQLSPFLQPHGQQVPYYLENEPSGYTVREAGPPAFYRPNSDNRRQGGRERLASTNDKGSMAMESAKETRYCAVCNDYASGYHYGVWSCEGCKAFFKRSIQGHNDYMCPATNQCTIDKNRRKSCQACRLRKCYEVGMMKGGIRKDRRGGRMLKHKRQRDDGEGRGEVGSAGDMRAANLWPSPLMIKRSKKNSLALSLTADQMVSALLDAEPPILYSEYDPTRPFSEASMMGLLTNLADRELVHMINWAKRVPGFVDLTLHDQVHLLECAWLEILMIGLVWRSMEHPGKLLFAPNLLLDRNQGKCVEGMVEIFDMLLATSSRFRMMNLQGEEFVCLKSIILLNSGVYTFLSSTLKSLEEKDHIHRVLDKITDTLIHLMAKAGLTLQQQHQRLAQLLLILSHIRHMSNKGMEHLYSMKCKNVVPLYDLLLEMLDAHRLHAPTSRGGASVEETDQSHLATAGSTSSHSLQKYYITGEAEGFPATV
Outline: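 Transfected HepG2 cells carrying GAL4-UAS-driven reporter units were dosed for 24 hours. Total RNA was reverse-transcribed, reporter sequences PCR-amplified, FAM-labelled, HpaI-digested and resolved by capillary electrophoresis. Increases over DMSO control defined activity.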

[14] = molecular target: Steroid hormone receptor ERR1 (Homo sapiens) (UniProt P11474); assay: ATG_ERRa_TRANS: Attagene TRANS-FACTORIAL HepG2 Assay for human Estrogen-Related Receptor alpha (ERRa) (AID 2282971; active = hit-call score of the fitted dose curve at least 0.9, where 1 is the maximum); conditions: HepG2 Attagene TRANS reporter, ERRa transactivation
Sequence of Steroid hormone receptor ERR1 (Homo sapiens) (P11474 whole entry, looked up, the tested form may be a part): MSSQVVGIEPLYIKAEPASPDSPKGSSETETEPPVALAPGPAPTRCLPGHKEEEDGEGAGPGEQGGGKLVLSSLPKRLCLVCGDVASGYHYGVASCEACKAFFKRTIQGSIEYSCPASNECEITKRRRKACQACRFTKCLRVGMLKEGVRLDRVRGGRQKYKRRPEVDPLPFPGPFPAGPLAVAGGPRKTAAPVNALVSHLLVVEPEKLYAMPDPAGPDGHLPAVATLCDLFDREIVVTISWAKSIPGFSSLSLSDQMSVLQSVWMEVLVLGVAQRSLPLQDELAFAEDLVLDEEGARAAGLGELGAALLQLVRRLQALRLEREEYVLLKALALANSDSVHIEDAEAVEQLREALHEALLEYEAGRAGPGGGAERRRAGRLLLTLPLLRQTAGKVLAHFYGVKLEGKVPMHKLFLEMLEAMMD
Outline: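 HepG2 cells were transiently transfected with multiple GAL4-UAS reporter units, then dosed with compound for 24 h. Total RNA was reverse-transcribed, reporter cDNA PCR-amplified and fluorescently labelled, and fragments resolved by capillary electrophoresis; induction was compared with DMSO.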

[15] = molecular target: X-box-binding protein 1 (Homo sapiens) (UniProt P17861); assay: ATG_Xbp1_CIS: Attagene CIS-FACTORIAL HepG2 Assay for human X-box Binding Protein 1 (XBP1) (AID 2282972); conditions: HepG2 XBP1 cis-element reporter, Attagene multiplex; actives raise or lower the signal
Sequence of X-box-binding protein 1 (Homo sapiens) (P17861 whole entry, looked up): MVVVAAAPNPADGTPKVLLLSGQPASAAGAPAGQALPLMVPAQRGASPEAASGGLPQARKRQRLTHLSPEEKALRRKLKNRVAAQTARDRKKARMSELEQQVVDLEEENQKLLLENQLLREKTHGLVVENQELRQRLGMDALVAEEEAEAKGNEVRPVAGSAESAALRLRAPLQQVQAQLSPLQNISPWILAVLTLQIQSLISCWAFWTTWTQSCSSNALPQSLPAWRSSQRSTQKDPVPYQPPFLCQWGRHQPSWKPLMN
Outline: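 Multiplexed cis-reporter readout in transfected HepG2 liver cells. Exposure lasted 24 hours. Activity in either direction was fitted against DMSO as negative control and baseline.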

[16] = molecular target: Transcription factor Sp1 (Homo sapiens) (UniProt P08047); assay: ATG_Sp1_CIS: Attagene CIS-FACTORIAL HepG2 Assay for human Specificity Protein 1 (Sp1) (AID 2282961); conditions: HepG2 Sp1 cis-reporter transcription, actives raise or lower the signal
Sequence of Transcription factor Sp1 (Homo sapiens) (P08047 whole entry, looked up): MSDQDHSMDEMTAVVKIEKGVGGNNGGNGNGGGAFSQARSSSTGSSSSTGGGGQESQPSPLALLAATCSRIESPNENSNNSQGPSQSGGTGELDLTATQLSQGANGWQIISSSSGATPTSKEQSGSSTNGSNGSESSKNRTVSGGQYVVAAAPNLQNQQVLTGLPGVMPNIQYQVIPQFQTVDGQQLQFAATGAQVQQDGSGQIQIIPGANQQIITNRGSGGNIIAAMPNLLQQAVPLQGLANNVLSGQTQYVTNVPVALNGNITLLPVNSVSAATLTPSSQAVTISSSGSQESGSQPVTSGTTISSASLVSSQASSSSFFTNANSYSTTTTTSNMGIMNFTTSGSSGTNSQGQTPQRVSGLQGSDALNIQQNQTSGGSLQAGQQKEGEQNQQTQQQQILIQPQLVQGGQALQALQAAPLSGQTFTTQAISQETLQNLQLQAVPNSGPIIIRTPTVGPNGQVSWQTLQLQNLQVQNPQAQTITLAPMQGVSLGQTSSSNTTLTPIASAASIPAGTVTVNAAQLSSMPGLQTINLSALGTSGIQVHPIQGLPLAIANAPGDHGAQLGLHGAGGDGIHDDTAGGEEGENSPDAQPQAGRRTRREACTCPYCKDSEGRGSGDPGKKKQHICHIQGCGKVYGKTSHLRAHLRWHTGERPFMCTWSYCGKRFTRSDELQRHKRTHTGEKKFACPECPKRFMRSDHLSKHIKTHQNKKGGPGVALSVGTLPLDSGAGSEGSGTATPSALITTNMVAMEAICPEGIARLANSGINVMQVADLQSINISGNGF
Outline: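 Read-out: fluorescence of 6-FAM-labeled, HpaI-digested RT-PCR products separated by capillary electrophoresis. HepG2 cells carried transfected cis-element reporter units and were exposed to chemicals for 24 h; gain or loss of signal fitted relative to DMSO.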

[17] = ATG_M_19_TRANS: Attagene TRANS-FACTORIAL HepG2 Assay for M19 Transcription Factor (Internal Marker) (AID 2282974; active = hit-call score of the fitted dose curve at least 0.9, where 1 is the maximum); conditions: HepG2 Attagene TRANS-FACTORIAL M19 internal marker reporter
Outline: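 24 h chemical exposure of transiently transfected HepG2 (MRTU library). RNA → oligo(dT) RT → PCR → 6-FAM labelling → HpaI cut → CE fluorescence. Positive-direction fit vs DMSO baseline; background internal-marker readout.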

[18] = ATG_Hpa5_TRANS: Attagene TRANS-FACTORIAL HepG2 Assay for human GAL4-Hpa5 Hepatocyte Transcription Factor Basal Promoter (AID 2282975; active = hit-call score of the fitted dose curve at least 0.9, where 1 is the maximum;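 note: hits are increases in reporter mRNA over DMSO baseline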); conditions: HepG2 Attagene GAL4-Hpa5 transcription reporter
Outline: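 Gain-of-signal versus DMSO is fitted for reporter mRNA quantified by RT-PCR and capillary electrophoresis after 24 h exposure. This endpoint is an internal background marker in transiently transfected HepG2 cells carrying GAL4-UAS reporter units.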

Measured: AC50

COC(=O)c1ccccc1CS(=O)(=O)NC(=O)Nc1nc(OC)cc(OC)n1
active: [2] 33.9 µM
inactive: [1] | [2] | [3] | [4] | [5] | [6] | [7] | [8] | [9] | [10] | [11] | [12] | [13] | [14] | [15]

O=[N+]([O-])c1c(Cl)c(Cl)c(Cl)c(Cl)c1Cl
active: [1] 50 µM | [3] 2.32 µM | [4] 10.7 µM | [9] 29 µM | [13] 50 µM
not listed: [14]
inactive: all other assays above

COc1nn(CSP(=S)(OC)OC)c(=O)s1
active: [2] 15.6 µM
not listed: [14] | [17]
inactive: all other assays above

COP(=S)(OC)Oc1ccc(SC)c(C)c1
active: [2] 10.8 µM | [4] 53.7 µM | [6] 24.7 µM | [13] 18.8 µM
not listed: [14] | [17]
inactive: all other assays above

Clc1ccccc1-c1nnc(-c2ccccc2Cl)nn1
active: [3] 8.03 µM
not listed: [14] | [16] | [18]
inactive: all other assays above

CCC(C)(NC(=O)c1cc(Cl)c(C)c(Cl)c1)C(=O)CCl (configuration not stated)
active: [2] 1.58 µM
not listed: [16]
inactive: all other assays above
